{"source": "PubChem BioAssay (NCATS)", "note": "Several values for one entry are separate records, joined by “and”; a condition that tells them apart may be missing. Equal entries are not always repeated. Results filed as inconclusive are left out. Where a call stands in place of a potency, no number is given. Activity calls are given as the source filed them. Calls follow the shape of the dose curve; as a rule, active = well fitted inhibition curve with a large enough effect; inconclusive = small, poorly fitted or top-dose-only effect; inactive = no such curve, though single readings can be large or run the other way. Potency is read from the fitted curve at half-maximal effect."}
{"test_system": "Zika virus NS2B-NS3 protease (linked construct)", "assay": "Primary screen NINDS Rhodamine qHTS for Zika virus inhibitors (AID 1347160); also: nearly all actives have a fitted effect of over 55% in size", "details": "purified NS2B-NS3 protease, Rhodamine110 substrate fluorescence; series mostly up to 57.1 µM", "how_it_was_run": "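Purified linked NS2B-NS3 protease (NS2B hydrophilic domain joined to NS3 protease by flexible linker), 25 nM in 10 mM Tris-HCl pH 8.0, 0.01% Tween 20. Compounds titrated, 15 min preincubation at room temperature; 1.5 microM Rhodamine110 substrate, FITC fluorescence change over 15 min.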"}
{"smiles": "COC(=O)[C@@H]1[C@H]2C[C@H]3c4[nH]c5ccccc5c4CCN3C[C@@H]2CC[C@@H]1O", "Potency": "inactive"}
{"smiles": "Clc1ccc(Cn2c(CN3CCCC3)nc3ccccc32)cc1", "Potency": "inactive"}
{"smiles": "Cc1ccn(-c2ccc(-c3ncco3)cc2)c(=O)c1-c1ccc2nc(N)ncc2c1", "Potency": "inactive"}
{"smiles": "CS(=O)c1ccc(-c2nc(-c3ccc(F)cc3)c(-c3ccncc3)[nH]2)cc1", "note": "(centres undefined)", "Potency": "inactive"}
{"smiles": "CCN(CC)CCNC(=O)c1ccc(N)cc1", "Potency": "inactive"}
{"smiles": "CN(C)CCC(c1ccccc1)c1ccccn1", "note": "(centres undefined)", "Potency": "inactive"}
{"smiles": "O=c1cc(-c2ccccc2)oc2cc(O)c(O)c(O)c12", "Potency": "17.5 µM (active)"}
{"smiles": "CC1(C)CCC(CN2CCN(c3ccc(C(=O)NS(=O)(=O)c4ccc(NCC5CCOCC5)c([N+](=O)[O-])c4)c(Oc4cnc5[nH]ccc5c4)c3)CC2)=C(c2ccc(Cl)cc2)C1", "Potency": "3.98 µM (active)"}
{"smiles": "CC(=O)Nc1ccc([C@H](C)C(=O)Nc2ncc(C(C)C)s2)cc1", "Potency": "inactive"}
{"smiles": "COc1ccc2cc(-c3nc(-c4ccc(S(C)=O)cc4)[nH]c3-c3ccncc3)ccc2c1", "note": "(centres undefined)", "Potency": "inactive"}
{"smiles": "NC(=O)c1cccc2[nH]c(-c3ccc([C@H]4CCCN4)cc3F)nc12", "Potency": "inactive"}
{"test_system": "not listed separately", "assay": "Confirmatory screen NINDS Rhodamine qHTS for Zika virus inhibitors (AID 1347161); also: nearly all actives have a fitted effect of over 60% in size", "details": "purified enzyme assay, Rhodamine110 substrate fluorescence, 15 min; series mostly up to 114 µM", "how_it_was_run": "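Percent inhibition, normalized to uninhibited and enzyme-free controls, is fitted to a 4-parameter Hill equation. Fluorescence change comes from a 15-min cleavage of 1.5 microM bis-peptide Rhodamine110 substrate by 25 nM linked NS2B-NS3 at room temperature.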"}
{"smiles": "Cc1ccn(-c2ccc(-c3ncco3)cc2)c(=O)c1-c1ccc2nc(N)ncc2c1", "Potency": "49.3 µM (active)"}
{"smiles": "O=C(O)c1c(Cl)c(Cl)c(Cl)c(Cl)c1-c1c2cc(I)c(=O)c(I)c-2oc2c(I)c(O)c(I)cc12", "Potency": "inactive"}
{"smiles": "CS(=O)c1ccc(-c2nc(-c3ccc(F)cc3)c(-c3ccncc3)[nH]2)cc1", "note": "(centres undefined)", "Potency": "inactive"}
{"smiles": "Cc1cc(OCCCc2c(C(=O)O)n(Cc3cccnc3)c3c(-c4c(COc5ccc(N6CCN([S+](C)(=O)[O-])CC6)cc5)nn(C)c4C)cccc23)cc(C)c1Cl", "Potency": "3.11 µM (active)"}
{"smiles": "CC1CCC(C(=O)N(c2cc(C#CC(C)(C)C)sc2C(=O)O)C2CCC(O)CC2)CC1", "note": "(centres undefined)", "Potency": "5.53 µM (active)"}
{"smiles": "CC1(C)CCC(CN2CCN(c3ccc(C(=O)NS(=O)(=O)c4ccc(NCC5CCOCC5)c([N+](=O)[O-])c4)c(Oc4cnc5[nH]ccc5c4)c3)CC2)=C(c2ccc(Cl)cc2)C1", "Potency": "1.24 µM (active) and 857 nM (active)"}
{"smiles": "NC(=O)c1cccc2[nH]c(-c3ccc([C@H]4CCCN4)cc3F)nc12", "Potency": "inactive"}
{"smiles": "O=c1c(O)c(-c2ccc(O)cc2)oc2cc(O)cc(O)c12", "Potency": "inactive"}
